Source: PubChem BioAssay AID485298 (National Center for Advancing Translational Sciences (NCATS), 2010)
Several values for one entry are separate records, joined by “and”; a condition that tells them apart may be missing. Identical values can stand only once. About 740 (0.23%) of roughly 320,000 compounds were called active. Not shown: some 2% with an inconclusive outcome. This is one part of a sample in which actives are shown more often than they occur. The call rests on the fitted dose curve; in most records, active means well fitted activation curve with a large enough effect; inconclusive means small, poorly fitted or top-dose-only effect; inactive means no such curve, though single readings can be large or run the other way. A structure can be active in one record and inactive in another.

Assay: qHTS Assay for Small Molecule Inhibitors of Mitochondrial Division or Activators of Mitochondrial Fusion; further: nearly all actives have a fitted effect of over 45% in size;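 on growth rescue (activation): temperature-sensitive fusion mutants such as fzo1-1 at 37 °C on non-fermentable ethanol glycerol medium; % of control where 0% means no effect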
Settings: S. cerevisiae fusion-defective mutant growth rescue, CellTiterGlo 48 h; series mostly up to 46.1 µM; growth rescue (activation): at the top concentration
Method in brief: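 Growth-rescue viability read-out: after 48 h at the non-permissive 37C in glycerol/ethanol YPEG, yeast mitochondrial fusion mutants are measured by CellTiterGlo luminescence; compounds (23 nl pinned per well) restoring growth score as division inhibitors or fusion activators.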
Potency means the concentration at half of the fitted maximal effect.

SMILES	Potency	growth rescue (activation)
CCOC(=O)c1cc2c(n(-c3ccc(C)cc3)c1=O)CCCC2=O		0.547% (inactive)
CCCCCc1ccc(-c2ccc(OCC)cc2)nc1		-3.67% (inactive)
Cc1ccc(S(=O)(=O)/N=C(/NC(=S)Nc2c(C)n(C)n(-c3ccccc3)c2=O)c2ccccc2)cc1		0.193% (inactive)
CCCCN(C(=O)C(CCSC)N1C(=O)c2ccccc2C1=O)c1c(N)n(CCC)c(=O)[nH]c1=O (stereo not given)		0.275% (inactive)
CCc1ccc(N(C(=O)c2csnn2)C(C(=O)NC2CCCCC2)c2cccnc2)cc1 (stereo not given)		12% (inactive)
Cc1csc(=Nc2ccccc2)n1CCO		-1.72% (inactive)
CCOC(=O)/C=C/C(=O)OCC(=O)NC(c1ccccc1)c1ccccc1		-0.211% (inactive)
O=C1C=C(c2cccc(Cl)c2O)C[C@@H](c2ccc(F)cc2)C1	11.2 µM (active)	
COc1ccc(S(=O)(=O)N2CCN(CC(=O)N3c4ccccc4CC3C)CC2)cc1OC (stereo not given)		-2.4% (inactive)
Cc1cc(C)c(/C=C2\C(=O)Nc3ccccc32)[nH]1	inactive and 16.4 µM (active)	
COC(=O)CN1C(=O)[C@H]2[C@@H](C3CC3)N3C(=O)CN(Cc4ccc(-c5ccccc5)cc4)C(=O)[C@@]3(Cc3ccccc3)[C@H]2C1=O		4.79% (inactive)
CSCC(NS(=O)(=O)c1ccc(C)cc1)C(=O)O (stereo not given)		1.27% (inactive)
CC(C)(C)Cc1nnc(NC(=O)c2cc(-c3ccccc3)nc3ccccc23)s1		4.92% (inactive)
Cc1cc(NC(=O)Nc2c[nH]c(=O)[nH]c2=O)ccc1Br		0.148% (inactive)
COC(=O)c1c(NC(=O)CSc2nncs2)sc2c1CCCCC2		21.5% (inactive)
CCOC(=O)c1ccc(-c2ccc(/C=C(\C#N)C(=O)Nc3ccc(C)cc3)o2)cc1		-0.293% (inactive)
CCc1c(C)[nH]c(=S)c(C#N)c1C		0.532% (inactive)
CN(C)S(=O)(=O)c1ccc(C(=O)NCC2(N3CCOCC3)CCCCC2)cc1		-7.31% (inactive)
O=C(c1ccc(CSc2ccccc2)cc1)N1CCCCCC1	10 µM (active)	
COc1cc(C2CC(=O)c3cnc(NC(C)=O)nc3C2)cc(OC)c1OC (stereo not given)		0.0051% (inactive)

SMILES	Potency	growth rescue (activation)
O=C(O)C(NS(=O)(=O)c1cccc2nsnc12)c1ccccc1 (stereo not given)		0.207% (inactive)
COc1ccc(CCNC(=S)N2CCN(S(=O)(=O)c3ccc(Cl)cc3)CC2)cc1		-0.0364% (inactive)
COc1ccccc1N(C)S(=O)(=O)c1ccc(C(=O)NC2CCCCCC2)cc1		-3.35% (inactive)
CCC(C)(C)n1nnnc1CN1CCN(c2nc3ccc(C)cc3cc2C#N)CC1		-0.559% (inactive)
O=C(CN1C(=O)/C(=C\c2ccccc2F)SC1=S)Nc1nc2ccccc2s1	12.6 µM (active)	
CCc1nccn1CCC(=O)N1CCCC(N2CCN(c3ccccc3F)CC2)C1 (stereo not given)		-10.1% (inactive)
c1n[nH]c(NCc2ccc3c(c2)OCO3)n1		-5.05% (inactive)
CSCCC(NC(=O)c1ccccc1)C(=O)N1CCCCCCC1 (stereo not given)		2.81% (inactive)
Cc1ccc(C(=O)NC(=S)Nc2ccc3[nH]c(=O)[nH]c3c2)cc1C		-3.82% (inactive)
Fc1ccc(Cn2nnnc2C(c2cccs2)N2CCCCCC2)cc1 (stereo not given)		26.8% (inactive)
Nc1ncnc2c1c(I)cn2[C@@H]1C[C@H](N)[C@@H](O)[C@H]1O		-0.615% (inactive)
CSCCC(NS(=O)(=O)c1ccc(C)cc1)C(=O)N1CCCC1 (stereo not given)	35.5 µM (active)	
CC(C)(C)CC(=O)Nc1nnc(SCC(=O)NCc2cccs2)s1		-2.23% (inactive)
COc1ccc(OC)c(S(=O)(=O)n2c([N+](=O)[O-])cnc2C)c1		1.97% (inactive)
CCCN1C(=O)C(O)(CC(=O)c2ccc(CC)cc2)c2cc(Br)ccc21 (stereo not given)		0.908% (inactive)
Cc1ccc(C)c(NS(=O)(=O)c2cc(Br)cnc2N)c1		7.1% (inactive)
Cc1cccc(-c2nc(Nc3ccc(O)cc3)c3ccccc3n2)c1	35.5 µM (active)	
C[N+](C)(CCCCCC[N+](C)(C)CCCN1C(=O)c2cccc3cccc(c23)C1=O)CCCN1C(=O)c2cccc3cccc(c23)C1=O	inactive and 16.4 µM (active)	
CCOc1ccccc1NC(=O)CCn1cnnn1		-0.407% (inactive)
Cn1c2cc(B(O)O)sc2c2cnn(Cc3ccccc3F)c(=O)c21		-0.837% (inactive)
